# Screening results from PubChem BioAssay.
# A selection: hits, their analogues and other compounds. The true share with any hit is near 8.7%.
# JMJD2A Tudor inh – qHTS Assay for Inhibitors of JMJD2A-Tudor Domain; AlphaScreen JMJD2A-Tudor / H3K4me3 peptide binding; 390,000 tested, 4.4% active; Potency, µM (series often up to 114 µM), without a hit: at the highest dose activity change, negative = inhibition, hits mostly inhibitors; Lysine-specific demethylase 4A (Homo sapiens), O75164; also: % is scaled to controls: 0 for no effect and ±100 for the full control effect; nearly all actives have a fitted effect of over 50% in size
# Target sequence (O75164 whole entry, looked up, the tested form may be a part): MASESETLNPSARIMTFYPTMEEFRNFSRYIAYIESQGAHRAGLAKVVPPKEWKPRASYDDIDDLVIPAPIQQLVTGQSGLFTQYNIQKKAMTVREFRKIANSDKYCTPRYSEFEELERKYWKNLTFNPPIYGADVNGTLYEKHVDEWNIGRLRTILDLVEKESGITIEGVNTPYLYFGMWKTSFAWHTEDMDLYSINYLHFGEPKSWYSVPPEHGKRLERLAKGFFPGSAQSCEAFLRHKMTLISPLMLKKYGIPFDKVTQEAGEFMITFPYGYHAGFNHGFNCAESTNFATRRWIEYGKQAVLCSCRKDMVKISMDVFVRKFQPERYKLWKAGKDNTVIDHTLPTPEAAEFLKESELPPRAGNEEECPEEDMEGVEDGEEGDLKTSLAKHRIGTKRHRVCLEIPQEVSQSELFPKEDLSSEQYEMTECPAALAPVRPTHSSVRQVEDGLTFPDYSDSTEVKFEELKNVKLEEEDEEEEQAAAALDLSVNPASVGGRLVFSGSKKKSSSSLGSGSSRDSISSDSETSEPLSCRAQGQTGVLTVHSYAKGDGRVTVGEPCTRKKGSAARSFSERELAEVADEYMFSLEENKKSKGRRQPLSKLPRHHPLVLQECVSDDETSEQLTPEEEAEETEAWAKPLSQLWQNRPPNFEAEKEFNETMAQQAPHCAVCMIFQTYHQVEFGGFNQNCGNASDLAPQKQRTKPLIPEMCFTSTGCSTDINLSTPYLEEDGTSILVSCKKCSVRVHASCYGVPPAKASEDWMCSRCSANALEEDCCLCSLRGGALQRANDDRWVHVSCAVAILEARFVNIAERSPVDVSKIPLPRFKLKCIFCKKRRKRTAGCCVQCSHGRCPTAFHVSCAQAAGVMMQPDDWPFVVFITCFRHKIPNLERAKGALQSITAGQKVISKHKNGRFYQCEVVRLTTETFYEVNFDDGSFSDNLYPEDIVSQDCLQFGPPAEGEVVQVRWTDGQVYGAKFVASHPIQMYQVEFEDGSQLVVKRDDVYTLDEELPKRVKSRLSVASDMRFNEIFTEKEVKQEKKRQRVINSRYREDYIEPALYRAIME
# ALOX12 inh – Primary qHTS assay for inhibitors of human arachidonate 12S-lipoxygenase (ALOX12): Round 2. Polyunsaturated fatty acid lipoxygenase ALOX12 (Homo sapiens), P18054. purified 12hLO, xylenol orange hydroperoxide absorbance. Potency, µM (highest dose often 108 µM), for inactives: at the top dose activity change, negative = inhibition, most hits filed as inhibitors. 580,000 tested, 1.1% active. AID 1671190, 2021; also: % is scaled to controls: 0 for no effect and ±100 for the full control effect
#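 Purified human 12hLO at 150 nM in 25 mM Hepes, 0.01% Triton X-100, pH 7.0, preincubated 15 min at room temperature with compound. Reaction started with 40 uM arachidonic acid, 30 min at room temperature. Hydroperoxide measured by Fe-xylenol orange, 573/405 nm absorbance ratio.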
# BAZ2B block – qHTS Assay for Inhibitors of BAZ2B. 360,000 tested, 4.4% active. AID 504333, 2011. Potency, µM (series often up to 114 µM), inactives show top-dose activity change, negative = inhibition, most hits filed as inhibitors. AlphaScreen BAZ2B-H3K14Ac peptide displacement; also: % is scaled to controls: 0 for no effect and ±100 for the full control effect; nearly all actives have a fitted effect of over 60% in size
#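 In this displacement format the biotinylated H3(5-23) peptide acetylated at Lys14 serves as ligand at 50 nM, with BAZ2B at 50 nM in PBS pH 7.4 containing 0.01% Tween-20. Donor and acceptor beads are 10 ug/mL final.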
# HP1b binding inh – HTS for Inhibitors of HP1-beta Chromodomain Interactions with Methylated Histone Tails; Chromobox protein homolog 1 (Homo sapiens), P83916; AlphaScreen HP1-beta / biotin-H3K9me3 peptide binding; Potency, µM (top dose mostly 114 µM), without a hit: top-dose activity change, negative = inhibition, actives largely listed as inhibitors; 390,000 tested, 0.56% active; AID 540317, 2011; also: nearly all actives have a fitted effect of over 70% in size
#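 Compound inhibition of the preformed complex between 50 nM HP1-beta and 50 nM biotinylated H3K9me3 peptide was read by AlphaScreen. Buffer was PBS pH 7.4 with 0.01% Tween-20. Incubations ran 30 min at room temperature, with 10 ug/mL donor/acceptor beads.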
# G9a inh – qHTS Assay for Inhibitors of Histone Lysine Methyltransferase G9a. G9a H3K9 monomethylation, AlphaScreen, 2 h. Potency, µM (series often up to 102 µM), for inactives: top-dose activity, negative = inhibition, actives largely listed as inhibitors. 350,000 tested, 8.8% active. AID 504332, 2011; also: % is scaled to controls: 0 for no effect and ±100 for the full control effect; nearly all actives have a fitted effect of over 75% in size
#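 Chemiluminescent proximity detection of H3K9 monomethylation, read after 10 min bead incubation in the dark. Reaction: 20 nM G9a, 500 nM biotin-H3K9 peptide, 20 uM SAM cofactor, 2 h, room temperature, following 15 min enzyme-compound preincubation.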
# Sfp PPTase inh – qHTS Assay for Inhibitors of Bacillus subtilis Sfp phosphopantetheinyl transferase (PPTase) | 4'-phosphopantetheinyl transferase ffp (Bacillus subtilis), Q9F4F7 | Biochemical Sfp PPTase activity, qHTS | Potency, µM, for inactives: largest response in the series, negative = inhibition, hits mostly inhibitors | 310,000 tested, 3.5% active;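 also: the enzyme is Sfp with the accession as filed and its product quenches rhodamine fluorescence; 0% = enzyme reaction without inhibitor and -100% = no enzyme wells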
#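 Buffer: 50 mM Hepes-Na pH 7.6, 10 mM MgCl2, 0.01% Nonidet P-40, 0.01% BSA. Enzyme 15 nM, pre-exposed to compound 15 min; substrates then added and fluorescence change tracked over 30 min.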
# Numbers without * were called inactive; ? = inconclusive; · = no result shown; [ ] = dose if it differs, or a comment. Calls follow the shape of the dose curve; as a rule, active = well fitted curve in the direction sought with a large enough effect; inconclusive = small, poorly fitted or top-dose-only effect, or another doubt; inactive = no such curve, though single readings can be large; an effect the other way counts as inactive or inconclusive. Potency is read from the fitted curve at half-maximal effect.
SMILES,JMJD2A Tudor inh,ALOX12 inh,BAZ2B block,HP1b binding inh,G9a inh,Sfp PPTase inh
CN1CCN(c2ccc(NC(=O)c3ccc4c(c3)OCCO4)cc2)CC1,-17.8%,-7.7%,-15.6%,5.8%,44.7µM*,21.1%
O=S(=O)(c1cccs1)N1CCOc2ccc(COCc3cccc(F)c3)cc2C1,·,-5.3%,·,·,·,·
O=C(CN1C(=O)C2CC=C(Cl)CC2C1=O)Nc1ccc(C(=O)O)cc1 (stereo unspecified),-25.4%,-0.4%,-11.8%,11.5%,12.6µM*,-13.3%
N#Cc1ccc(Cl)cc1NC(=O)CNc1cccc(S(=O)(=O)N2CCCC2)c1,-3.1%,-19.0%,2.5%,39.5%,44.7µM*,·
Nc1nonc1C(=O)NCCN=Cc1ccccc1O,-20.5%,4.3%,?,15.0%,0.1%[0.0925 µM],89.1µM*
O=C(c1ccc(N2CC3CC(C2)[C@H]2CCCC(=O)N2C3)nc1)N1CCN(c2cccc(Cl)c2)CC1 (stereo partly specified),·,22.7%,·,·,·,·
Cc1ccccc1-c1ccc(C(=O)Nc2cccc(F)c2)o1,-1.4%,-23.4%,?,-1.1%,10µM*,-25.9%
O=C(Nc1ccc(N2CCCCC2)cc1)c1ccc(F)cc1F,-16.2%,152.4%,-6.3%,6.7%,·,5.4%
O=C(O)c1cc(S(=O)(=O)Nc2cccc3ccccc23)c(Cl)cc1Cl,79.4µM*,0.0%,-38.3%,-12.5%,56.2µM*,-12.3%
COc1ccc(O[C@H]2C=C[C@@H](c3ccccc3)O[C@H]2COC(=O)CC/C(C)=N\O[C@@H](C)CN2CCCc3nc(C)c(C)cc32)cc1,·,·,·,·,·,0.8%
O=C(Nc1cccc(C(F)(F)F)c1)/C(=C\c1ccco1)NC(=O)c1cccs1,-15.1%,?,-2.0%,4.7%,23.4%[59 µM],-11.6%
S=c1nc2ccccc2c2nc(-c3ccccc3)[nH]n12,-16.4%,?,-3.3%,20.4%,-40.1%,-11.4%
CCn1cc(CN2CCc3c([nH]c4ccccc34)C2c2cccc(O)c2)c(C)n1 (stereo unspecified),-17.6%[57.1 µM],-15.7%,?,-6.0%,?,-0.2%
Cn1nnnc1N=N/C(=N/Nc1ccccc1)c1ccccc1,1.58µM*,272.7%,1.26µM*,28.2µM*,·,2.2%
Cn1c(=O)c2c(ncn2CC(=O)Nc2nc(-c3ccc(-c4ccccc4)cc3)cs2)n(C)c1=O,·,-14.5%,·,·,·,·
CN(c1ccc(-c2csc(NC3CCCC3)n2)cc1)S(C)(=O)=O,·,15.8µM*,·,·,·,·
C=CCn1c(C)nnc1SCC(=O)Nc1oc(C)c2c(C)n[nH]c(=O)c12,-3.4%,-1.6%,25.4%,36.6%,31.6µM*,·
C=CCn1c(C)csc1=Nc1ccccc1C,56.2µM*,-16.0%,50.1µM*,50.1µM*,50.1µM*,16.7%
CC1(C)Cc2nc3sc(C(=O)NCCO)c(N)c3cc2CO1,-22.1%,-21.6%,11.3%,17.7%,11.2µM*,?
CC1=C([N+](=O)[O-])C(c2ccc(O)c(O)c2)NC(=O)N1 (stereo unspecified),-19.2%,28.2µM*,18.8%,11.4%,10µM*,?
CC(/C=C/c1ccc(C)o1)=C\C(=O)O,-31.4%,-11.4%,-2.9%,-16.3%,8.91µM*,10µM*
CCCn1nc(C(=O)Nc2nc(-c3ccccn3)cs2)c2ccccc2c1=O,56.2µM*,337.0%,?,29.5%,44.1%[12.7 µM],·
CCOC(=O)c1ccc(NC(=O)CSc2nnc(CCc3ccc(C)o3)n2-c2ccccc2)cc1,-16.6%,-26.6%,-28.7%,12.4%,44.7µM*,15.8µM*
CSCc1ccc(C(=O)N2CCCC(Nc3ccc(F)cc3)C2)o1 (stereo unspecified),?,295.5%,?,-2.0%,?,19.5%
CCOC(=O)CN1CC23C=CC(O2)C(C(=O)O)C3C1=O (stereo unspecified),4.2%,379.7%,-18.3%,25.0%,-41.0%,17.9%
SMILES,JMJD2A Tudor inh,ALOX12 inh,BAZ2B block,HP1b binding inh,G9a inh,Sfp PPTase inh
Cc1cc(Cn2cc3c4c(cccc42)[C@H](CC(C)C)N[C@H](C(=O)NC(C)C)C3)no1,·,0.2%[176 µM],·,·,·,·
O=C(CSc1n[nH]c(-c2ccco2)n1)Nc1ccc(F)cc1,-18.5%,-2.8%,-4.2%,-6.4%,6.3%,2.5%
N#C/C(=C\c1ccccc1)c1nc2ccccc2[nH]1,·,24.7%,·,·,·,·
CNC(=O)[C@@H]1CN(C(=O)c2ccn(C)n2)C[C@H]1COC,·,17.8%,·,·,·,·
CCN1CCN(c2ccc(NC(=O)c3ccc4c(c3)OCCO4)cc2C)CC1,-15.6%,?,?,0.9%,7.94µM*,·
O=C(NC1CCCN(c2cc(-c3ccccc3)[nH]n2)C1)c1ccc2c(c1)OCO2 (stereo unspecified),·,46.6%,·,·,·,·
Cc1ccc(/C=c2\sc3n(c2=O)CN(c2ccc(Br)cc2)CN=3)o1,-4.6%[11.4 µM],9.9%,-22.1%,-32.4%,8.91µM*,10µM*
CSc1ccccc1C(=O)NC1CCCN(Cc2ccccc2F)C1 (stereo unspecified),-11.0%,?,-4.2%,51.4%,10µM*,0.9%
CCCCCCCCCCOC(=O)NC1CCS(=O)(=O)C1 (stereo unspecified),6.2%,-2.8%,-0.3%,47.1%,21.8%,-0.4%
Cn1nc(C(=O)Nc2cc(-c3cccc(F)c3)no2)c2c1-c1ccccc1OC2,·,-28.8%,·,·,·,·
COc1ccc(-c2cc(N3CCC(NC(=O)c4ccc(NC(C)=O)cc4)CC3)n[nH]2)cc1,·,15.6%,·,·,·,·
O=C(O)CCCCCNc1ccc2nsnc2c1[N+](=O)[O-],-11.6%,-15.6%,13.3%,26.0%,60.6%[59 µM],89.1µM*
O=c1c(N2CCN(c3cccc(Cl)c3)CC2)csc2ccccc12,39.8µM*,-17.8%,?,-10.4%[57 µM],?,·
Cc1ccccc1CSc1nnc(-c2ccccn2)n1C,-4.8%,9.0%,79.4µM*,31.6%,-4.0%,2.7%
CCN(CC(=O)Nc1ccccc1C(F)(F)F)C(=O)/C=C/c1ccc(Cl)c([N+](=O)[O-])c1,-13.8%,?,-5.4%,20.2%,17.8µM*,·
Cn1ccnc1SCc1ccc(Cl)cc1Cl,?,3.8%,-12.9%,7.6%,8.91µM*,1.1%
NNc1ccc2c(C(F)(F)F)cc(C(F)(F)F)nc2n1,-26.6%,0.1%,-11.0%,39.7%,35.5µM*,56.2µM*
COc1cccc(Nc2ccc(N3CCCCC3)cc2)c1OC,31.6µM*,?,14.1µM*,31.6µM*,-22.9%[0.501 µM],·
COc1ccc(NC(=O)NCCCN2CCC(Cc3ccccc3)CC2)cc1,-24.1%,?,-12.1%,3.9%,·,-8.8%
